Results reported in the supplement of paper PMC6992640.
± gives the standard deviation of the averaged measurements.

Experiments:
Assay in all cases: cell viability (% of vehicle); higher = less cytotoxic
[1] = test system: HCI01 (cells of a triple-negative basal-like breast cancer xenograft); details: 1 µM; 72 h
[2] = test system: UCD52 (cells of a triple-negative basal-like breast cancer xenograft); details: 1 µM; 72 h
[3] = test system: WHIM2 (cells of a triple-negative basal-like breast cancer xenograft); details: 1 µM; 72 h
[4] = test system: WHIM30 (cells of a triple-negative basal-like breast cancer xenograft); details: 1 µM; 72 h
[5] = test system: HCI01; details: 10 µM; 72 h
[6] = test system: HCI03 (cells of an ER-positive luminal breast cancer xenograft); details: 10 µM; 72 h
[7] = test system: HCI09 (cells of a triple-negative luminal androgen receptor type breast cancer xenograft); details: 10 µM; 72 h
[8] = test system: HCI11 (cells of an ER-positive luminal breast cancer xenograft); details: 10 µM; 72 h
[9] = test system: HCI13 (cells of an ER-positive luminal breast cancer xenograft); details: 10 µM; 72 h
[10] = test system: HCI16 (cells of a triple-negative basal-like breast cancer xenograft); details: 10 µM; 72 h
[11] = test system: UCD52; details: 10 µM; 72 h
[12] = test system: WHIM2; details: 10 µM; 72 h
[13] = test system: WHIM30; details: 10 µM; 72 h

Structure (SMILES)	cell viability [1]	cell viability [2]	cell viability [3]	cell viability [4]	cell viability [5]	cell viability [6]	cell viability [7]	cell viability [8]	cell viability [9]	cell viability [10]	cell viability [11]	cell viability [12]	cell viability [13]
Clc1ccc(C(Cn2ccnc2)OCc2ccc(Sc3ccccc3)cc2)c(Cl)c1.O=[N+]([O-])O (stereo unspecified) [Fenticonazole Nitrate]	89.6	92.5	107	91.5	40.8 ± 0.92	96.9	19.2 ± 2.4	74.8	44.74 ± 0.32	105	59.12 ± 0.32	40.7 ± 11	91.8 ± 8.3
C#Cc1cccc(Nc2ncnc3cc(OCCOC)c(OCCOC)cc23)c1 [Erlotinib]	62.6	59.8	53.7	65	79.4 ± 26	73.6	63.7 ± 8.2	74.2	72.7 ± 3.5	81.1	67.82 ± 0.58	47.9 ± 9	107 ± 4.9
O=C(O)CO.[NH2-].[NH2-].[Pt+2] [Nedaplatin]	85.1	103	105	79.4	52.5 ± 16	89	87.8 ± 5.8	96.8	97 ± 12	51.1	33.06 ± 0.081	56.2 ± 5.7	66 ± 3.2
CCCCCCCCCCCCCCCCOP(=O)([O-])OCC[N+](C)(C)C [Miltefosine]	89.6	101	85.8	92.6	98.9 ± 9.1	108	87.7 ± 30	107	33.2 ± 0.37	82.1	77.6 ± 9.7	38.2 ± 14	58.56 ± 0.43
O=C(NN=Cc1ccc([N+](=O)[O-])o1)c1ccc(O)cc1 [Nifuroxazide]	78.8	91.1	95.3	77.5	63.5 ± 47	128	37 ± 17	82	62.8 ± 15	91.7	62.2 ± 28	94.9 ± 15	79.2 ± 5.8
CS(=O)(=O)CCNCc1ccc(-c2ccc3ncnc(Nc4ccc(OCc5cccc(F)c5)c(Cl)c4)c3c2)o1.Cc1ccc(S(=O)(=O)O)cc1.Cc1ccc(S(=O)(=O)O)cc1 [Lapatinib Ditosylate]	71.7	57.1	56.2	61.1	49.51 ± 0.1	45.4	36.3 ± 18	67.8	42.39 ± 0.3	61.8	28.1 ± 1.9	37.7 ± 3	47.4 ± 4
CCCCCCCCOc1ccccc1C(=O)Nc1ccc(C(=O)OCC[N+](C)(CC)CC)cc1.[Br-] [Otilonium Bromide]	91.3	100	105	90.7	51.9 ± 1.6	110	37.4 ± 9.3	77.9	42.9 ± 2.6	81.7	63.47 ± 0.62	37.7 ± 9.5	98.3 ± 10
